# Experimental data taken from ChEMBL document CHEMBL1157539, “Thousands of chemical starting points for antimalarial lead identification” (Nature, 2010).
# Experiments:
# Format in all cases: functional
# Plasmodium falciparum [1] = assay: GSK_TCMDC: Inhibition of Plasmodium falciparum 3D7 in whole red blood cells, using parasite LDH activity as an index of growth. Test compounds present at 2uM
# Plasmodium falciparum [2] = assay: GSK_TCMDC: Inhibition of Plasmodium falciparum Dd2 in whole red blood cells, using parasite LDH activity as an index of growth. Test compounds present at 2uM
# HepG2 = assay: GSK_TCMDC: Percent inhibition of human HepG2 cell line. Test compounds present at 10uM.
SMILES,Inhibition (Plasmodium falciparum [1]) [%],Inhibition (Plasmodium falciparum [2]) [%],Inhibition (HepG2) [%]
CC(C)CC(NC(=O)c1cccc(OCCN2CCOCC2)c1)C(=O)NC(/C=N/NC(=O)c1ccccc1)CCc1ccccc1 (stereo not given),96,88,0
Cc1cccc(C(=O)Nc2ccnc(N3CCC(N(C)Cc4cccc(O)c4)CC3)c2)c1.O=C(O)C(F)(F)F,95,41,7
CCCC1(NC[C@@H](O)[C@H](Cc2ccccc2)NC(=O)c2cc(NCC)cc(N3CCCCS3(=O)=O)c2)CCCCC1.Cl,100,98,4
O=C(O)C(F)(F)F.c1cncc(CCNCc2ccc(-c3cccc(-c4nc5ccccc5[nH]4)c3)cc2)c1,100,99,39
CC(=O)Nc1ccc(CN(Cc2ccc(OC(C)(C)C)cc2)Cc2ccc3c(c2)OCCO3)cc1,91,75,7
CCOC(=O)c1cc(=O)c2ccc(OCC#N)cc2o1,88,86,2
Cl.Oc1c(Cl)cc(-c2ccccc2)cc1CNC1CCCCC1,97,95,5
O=C(NC(Nc1ccc([N+](=O)[O-])cc1)C(Cl)(Cl)Cl)c1cccc(Cl)c1 (stereo not given),92,17,0
CCC(=O)N(c1ccccc1)C1CCN(CCCC(NC(=O)Nc2cc(C(F)(F)F)cc(C(F)(F)F)c2)c2ccc(Cl)c(Cl)c2)CC1 (stereo not given),99,18,29
Cc1ccc(NC(=O)c2ccc3nccnc3c2)cc1OC1CCN(Cc2ccc(F)cc2)CC1.O=C(O)C(F)(F)F,87,24,16
O=C(Nc1ccc(Cn2ncc(N3CCCNCC3)c(Cl)c2=O)cc1)Nc1cc(C(F)(F)F)cc(C(F)(F)F)c1.O=C(O)C(F)(F)F,100,29,25
CC(C)(C)c1ccc(C(=O)N2CCC3(CC2)C(=O)N(CC(=O)NCC2CCCO2)CN3c2ccccc2)cc1 (stereo not given),100,100,8
CC(C)c1sc(N2CCN(C)CC2)nc1C(=O)Nc1ccc(F)cc1C(F)(F)F.O=C(O)C(F)(F)F,100,99,3
CCc1c(CCNCCCCCCNCCc2ccc(OC)cc2)ccc(OC)c1OC.Cl,98,0,16
Cc1ccc(Cc2c[nH]c(NCCSCc3ccc(CN4CCOCC4)o3)nc2=O)cn1,95,0,2
Cc1csc(-c2nonc2NC(=O)COc2ccccc2C(C)C)n1,90,85,14
COc1ccccc1CNc1ncc(-c2ccsc2)c(-c2nccs2)n1,91,84,14
CCN1CCC(NCc2ccc(-c3ccc(Cl)s3)cc2)CC1,96,23,42
COc1ccc(N2CCc3c(-c4cccc5cnccc45)cc(C)nc32)c(C)c1,96,0,20
O=C(NCc1ccc(Cl)c(Cl)c1)c1ccc(C2CCN(Cc3ccc4[nH]cnc4c3)CC2)cc1,100,31,1

SMILES,Inhibition (Plasmodium falciparum [1]) [%],Inhibition (Plasmodium falciparum [2]) [%],Inhibition (HepG2) [%]
CC1CN(c2cnn(Cc3ccc(NC(=O)Nc4ccc(-c5ccccc5)cc4)cc3)c(=O)c2Cl)CC(C)N1.O=C(O)C(F)(F)F (stereo not given),100,46,82
Br.CCc1ccc(OCCCON2C(=N)N=C(N)NC2(C)C)cc1,95,95,64
N=C(N)NCCN(Cc1ccccc1)c1ccccc1,100,98,8
CC(C)n1ncc2c(C(=O)N3CCCCCC3)cc(-c3ccccc3)nc21,97,42,0
COc1cc2nc(Cl)nc(Nc3ccncc3)c2cc1OC.Cl,86,33,11
O=C(NCCCCN1CCC(c2cccc3ccccc23)CC1)c1ccc(-c2ccc(C(F)(F)F)cn2)cc1,91,36,31
CCCc1cn2c3c(cc(C(=O)N[C@@H](Cc4ccccc4)[C@H](O)CNC4CCCCC4)cc13)N(C)S(=O)(=O)CC2.O=CO,99,98,3
CNCCNCc1ccc(-c2ccc(-c3nc4cc(C(F)(F)F)ccc4[nH]3)s2)cc1.O=C(O)C(F)(F)F,99,100,30
NCc1ccc(CNCc2ccc(-c3ccc(-c4nc5cc(C(F)(F)F)ccc5[nH]4)s3)cc2)cc1.O=C(O)C(F)(F)F,95,92,34
COc1ccccc1NC(=O)OC(COc1ccc(N)cc1)CN1CC=C(c2ccccc2)CC1.O=C(O)C(F)(F)F (stereo not given),90,81,16
CNC(=O)c1cc(S(=O)(=O)Nc2ccc(OC)cc2)cs1,95,48,11
N#Cc1cccc(Nc2ncc3c(-c4cccc(NC(=O)Cc5cccc(Cl)c5)c4)c[nH]c3n2)c1.O=C(O)C(F)(F)F,100,95,0
CC1(C)[C@H]2CC[C@@H](CNc3nc(NCCc4c[nH]cn4)nc(NCc4cc(F)ccc4F)n3)[C@@H]1C2,100,91,0
NC1CCN(Cc2ccc(-c3ccc(-c4nc5cc(F)ccc5[nH]4)cc3)cc2)C1.O=C(O)C(F)(F)F (stereo not given),98,99,41
COc1ccc(-c2cc(C(=O)N[C@@H](CC3CCCCC3)C(=O)NCCN3CCCC3)ccc2O)cc1,90,12,12
O=C(Nc1ccc(Br)cc1)c1cc(Br)ccc1NS(=O)(=O)c1cc(C(F)(F)F)cc(C(F)(F)F)c1,85,67,68
O=C(Cc1ccc(Nc2nccc(Nc3cccc4[nH]ncc34)n2)cc1)Nc1ccc(C(F)(F)F)cc1,100,69,12
CCc1cn2c3c(cc(C(=O)N[C@@H](Cc4ccccc4)[C@H](O)CNCc4ccccc4)cc13)N(C)S(=O)(=O)CC2.O=CO,98,99,3
OC(CNc1ccnc(Nc2cccc(CCN3CCOCC3)c2)n1)c1ccccc1 (stereo not given),100,14,34
Br.CCCCCCCCn1c2c(c(=N)c3c1CCC3)CCC2,99,93,47

SMILES,Inhibition (Plasmodium falciparum [1]) [%],Inhibition (Plasmodium falciparum [2]) [%],Inhibition (HepG2) [%]
COc1cccc2c1CCN(CCN1CCC(NC(=O)c3ccc(-c4cccc(Cl)c4Cl)cc3)CC1)C2,100,38,47
CN1C(C)(C)CC(NC(=O)c2ccc(-c3nc4cc(Cl)ccc4[nH]3)cc2)CC1(C)C,99,36,23
CC(C)NCc1ccc(-c2cccc(NC(=O)c3cccc(C#N)c3)c2)cc1.O=C(O)C(F)(F)F,100,78,9
CN(CCC1CCN(C(=O)/C=C/c2ccc(Cl)c(Cl)c2)CC1)C1CCC(c2c[nH]c3ccccc23)CC1 (stereo not given),87,9,57
NC(=O)c1cc2nc(Nc3ccc(F)cc3)nc(Nc3ccc(S(N)(=O)=O)cc3)c2[nH]1.O=CO,100,99,2
O=C(NCCN1CCCC1)c1cccc(-c2ccc(-c3nc4ccccc4[nH]3)cc2)c1,100,36,20
Cc1ccc(CNC(=O)c2cnc(N3CCN(c4ccncc4)CC3)c(Cl)c2)cc1.O=C(O)C(F)(F)F,92,6,27
Cc1nc(-c2cccc(Nc3nccc(NCC(O)c4ccccc4C(F)(F)F)n3)c2)cs1 (stereo not given),97,50,48
CN(C)CCCN(C)c1cccc2c1nc(-c1cccnc1)n2CCNCc1ccccc1.O=C(O)C(F)(F)F,89,88,4
COc1ccc(NC(=O)c2csc(-c3cc(NC(=O)c4ccnc(N5CCCC5)c4)ccc3C)c2)cc1N1CCN(C)CC1.O=C(O)C(F)(F)F,100,80,4
CC(C)CN1CCCN(Cc2cccc(NC(=O)c3cc4ccccc4s3)c2)CC1.O=C(O)C(F)(F)F,87,6,5
COc1cccc(-c2ccc3c(-c4cccc(NC(C)=O)c4)cnc(N)c3c2)c1.O=CO,99,83,71
COc1ccc(Cl)cc1-c1nc(C(=O)NCCN2CCCCC2)c(C(C)C)s1.O=C(O)C(F)(F)F,100,37,14
CCN(CC)CCNC(=O)c1ccc(NC(=O)c2ccc(-c3cc(NC(=O)CC4CCCC4)ccc3C)cc2)cc1,99,95,12
O=C(NCC1Cc2cc(Oc3ccccc3)ccc2O1)c1ccc([N+](=O)[O-])o1 (stereo not given),88,81,83
Cc1cccc(Nc2nccc(NCC(O)c3ccc(C(F)(F)F)cc3)n2)c1 (stereo not given),100,54,11
Cl.N#Cc1ccc(C=CC(=O)NC2CCC(CCN3CCc4ccc(-c5cnccn5)cc4CC3)CC2)cc1 (stereo not given),100,87,37
O=C(NC1CCC(N2CCC(c3nc4ccccc4s3)CC2)CC1)c1cc2ccccc2[nH]1 (stereo not given),94,37,23
CC(C)COc1ccc(Cl)cc1Cc1ccc(-c2nc3ccc(Cl)cc3[nH]2)o1,97,96,19
COc1cc2nc(NCCn3ccnc3C)nc(NCCc3ccccc3)c2cc1OC,99,0,21
